This passage reports Potency results from PubChem BioAssay (NCATS).

Inconclusive results are not listed. A call without a number means that no potency is given here. Calls of active or inactive are those of the source. Calls come from the whole dose curve; as a rule, active = well fitted inhibition curve with a large enough effect; inconclusive = small, poorly fitted or top-dose-only effect; inactive = no such curve, though single readings can be large or run the other way.
Potency is the fitted concentration of half-maximal effect.

Sequence of Cytochrome P450 3A7 (Homo sapiens) (P24462 whole entry, looked up): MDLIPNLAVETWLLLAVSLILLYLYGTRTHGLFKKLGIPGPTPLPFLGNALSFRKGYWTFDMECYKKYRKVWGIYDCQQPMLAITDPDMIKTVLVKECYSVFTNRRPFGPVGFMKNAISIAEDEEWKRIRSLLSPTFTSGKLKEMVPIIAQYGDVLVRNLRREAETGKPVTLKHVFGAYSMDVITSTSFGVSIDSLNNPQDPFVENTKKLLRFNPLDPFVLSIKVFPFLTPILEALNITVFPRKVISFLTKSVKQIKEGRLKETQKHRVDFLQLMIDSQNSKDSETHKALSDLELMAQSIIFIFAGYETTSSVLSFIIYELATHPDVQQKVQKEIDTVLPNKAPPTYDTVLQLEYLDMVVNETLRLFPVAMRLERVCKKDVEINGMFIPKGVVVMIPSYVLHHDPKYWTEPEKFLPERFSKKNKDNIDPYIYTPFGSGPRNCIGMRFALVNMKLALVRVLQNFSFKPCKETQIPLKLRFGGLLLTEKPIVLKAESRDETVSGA

For this assay, the target named is Cytochrome P450 3A7 (Homo sapiens) (UniProt P24462). As to the kind of experiment: Cytochrome P450 family 3 subfamily A member 7 (CYP3A7) small molecule antagonists: luciferase biochemical qHTS assay (AID 1963596). Note: nearly all actives have a fitted effect of over 40% in size. To be noted: P450-Glo CYP3A7 enzyme luminescence, 1 h; series mostly up to 57.4 µM. The text has this:
National Center for Advancing Translational Sciences [NCATS] Assay Overview: Cytochrome P450 (CYP) enzymes are membrane-bound hemeproteins that play a key role in metabolism of drugs and xenobiotics. The CYP3A subfamily is the most abundant, representing 30% of the total adult hepatic CYP content, whereas CYP3A7 is found predominantly in human fetal liver and accounts up to 50% of the total fetal hepatic CYP content. Testing the effect of chemicals on CYP isozymes is useful to minimize the adverse drug reactions and toxicities in the drug development process. Chemicals were tested for their effect on CYP enzyme activities by using P450-Glo (TM) screening systems (Promega Corporation, Madison, WI). These systems provide a luminescent method containing proluciferin substrates and are converted to luciferin products by CYP isozymes. The luciferin products formed are detected with a luciferin detection reagent, and the amount of light produced is proportional to CYP activity. P450-Glo (TM) CYP3A7 screening system (Catalog. No. V8812) was used to detect the compounds that interfere with CYP3A7 activity. The positive control compound used for CYP3A7 assay is ketoconazole (Sigma-Aldrich, St. Louis, MO).
Assay Protocol Summary: Two ul of enzyme-substrate mix was dispensed into medium binding white/solid 1536-well plates (Greiner Bio-One North America Inc., Monroe, NC) using a Flying Reagent Dispenser (FRD, Aurora Discovery, San Diego, CA). Compounds dissolved in DMSO, and positive control (ketoconazole) were transferred to the assay plates at 23 nl using a Pintool station (Wako, San Diego, CA). The assay plates were incubated at room temperature for 10 min. Then 2 ul of NADPH regeneration solution was added to each well of the assay plates using an FRD and incubated at room temperature for 1 h. The reaction was stopped by adding 4 ul of detection reagent using an FRD and after 20 min incubation at room temperature the luminescence signal was measured using a ViewLux plate reader (Perkin Elmer, Shelton, CT). Data were expressed as relative luminescence units.
On to `Oc1c(Br)cc(Br)cc1Br`, for which the Potency entry was “inactive”.
The same measure for `Oc1ccccc1-c1ccccc1`: “inactive”; for `CC1NCCOC1c1ccccc1` (stereo not given): “inactive”; for `CCN[C@@H](C)Cc1ccccc1`: “inactive”.
The same measure for `COc1ccc2c3c1O[C@H]1[C@H](O)CC[C@H]4[C@@H](C2)N(C)CC[C@@]341`: “inactive”; for `C[C@H]1CNCCc2ccc(Cl)cc21`: “inactive”; for `c1ccc2c(c1)sc1ccccc12`: “inactive”.
Next, `CN1C2CCC1CC(OC(=O)N1Cc3ccccc3NC1=O)C2` (stereo not given): “inactive”; `O=C(O)COc1ccccc1`: “inactive”.
Take `C=C1CC[C@@]2(O)[C@H]3Cc4ccc(O)c5c4[C@@]2(CCN3CC2CC2)[C@H]1O5`: the Potency entry is “inactive”.
Next, `CCC1(CC)C(=O)NC(=O)NC1=O`: “inactive”.
Turning to `CN(C)[C@@H]1C(=O)C(C(N)=O)=C(O)[C@@]2(O)C(=O)C3=C(O)c4c(O)cccc4[C@@](C)(O)[C@H]3[C@H](O)[C@@H]12`, the Potency entry is “inactive”.
The same measure for `O=P1(N(CCCl)CCCl)NCCCO1` (stereo not given): “inactive”; for `C[C@H]1[C@@H]2Cc3ccc(O)cc3[C@@]1(C)CCN2C`: “inactive”.
The same measure for `CCOCCOC(C)=O`: “inactive”; for `CC(=O)NC1CCSC1=O` (stereo not given): “inactive”; for `O=c1[nH]c2ccccc2n1C1CCNCC1`: “inactive”.
In the case of `CN(Cc1cccc(-c2ccncc2)c1)C(=O)Oc1ccc(-c2ccc(C(N)=O)cc2)cc1`, the Potency entry was “inactive”.
Next, `CN[C@@H](C)[C@H](O)c1ccccc1`: “inactive”; `CC(O)CN1CCN(CC(=O)[O-])CCN(CC(=O)[O-])CCN(CC(=O)[O-])CC1.[Gd+3]` (stereo not given): “inactive”; `CC[N+]1(CCOC(=O)C(O)(c2ccccc2)c2ccccc2)CCCCC1`: “inactive”.
Take `CC(=O)N(C)c1cccc(-c2ccnc3c(C(=O)c4cccs4)cnn23)c1`: the Potency result is “inactive”.
Regarding `CC(C)C(Br)C(=O)NC(N)=O` (stereo not given), the Potency entry was “inactive”.
Next, `C[C@@H]1O[C@@H](O[C@H]2C[C@@H](O)[C@]3(CO)[C@H]4[C@H](O)C[C@]5(C)[C@@H](C6=CC(=O)OC6)CC[C@]5(O)[C@@H]4CC[C@]3(O)C2)[C@H](O)[C@H](O)[C@H]1O`: “inactive”; `Clc1ccccc1N1CCNCC1`: “inactive”; `COC(=O)c1ccccc1C(=O)OC`: “inactive”.
On to `COC(=O)C(Cl)C(=O)OC`, for which the Potency result was “inactive”.
Next, `O=C(O)CCCCCCNC1c2ccccc2CCc2ccccc21`: “inactive”; `O=C(O)Cc1ccccc1`: “inactive”; `CCCN(CCC)c1c([N+](=O)[O-])cc(S(N)(=O)=O)cc1[N+](=O)[O-]`: 1120 nM (active).
Next, `CC(C)N(CCC(C(N)=O)(c1ccccc1)c1ccccn1)C(C)C` (stereo not given): “inactive”; `CCNc1nc(Cl)nc(NCC)n1`: “inactive”; `COc1ccc(OC)c(C(O)C(C)N)c1` (stereo not given): “inactive”.
The same measure for `CN1C(=O)CN=C(c2ccccc2)c2cc([N+](=O)[O-])ccc21`: “inactive”; for `OC(O)C(Cl)(Cl)Cl`: “inactive”; for `CCCN1CCC[C@@H]2Cc3[nH]ncc3C[C@H]21`: “inactive”.
Take `CN1C(=O)COc2c(C(=O)NC3CN4CCC3CC4)cc(Cl)cc21` (stereo not given): the Potency result was “inactive”.
The same measure for `ClCCN1CCCC1`: “inactive”; for `CC(=O)C1CCOC1=O` (stereo not given): “inactive”.
The same measure for `CN1CCN(C(=O)O[C@H]2c3nccnc3C(=O)N2c2ccc(Cl)cn2)CC1`: “inactive”.
